In the supplement of paper PMC10849652:
Targets with a hit are over-represented here; the source holds about 7,900 in all. About 0.6% of all pairs of compound and target were hits. Values without a mark were called inactive.

Key:
Assay in all cases: log2 fold change, soluble protein after heating vs DMSO (PISA); higher = thermal stabilisation; K562 cells, 10 uM, 30 min; active = over 0.2 and 3.5 SD of the protein, either way, in both replicates (recomputed)
[1] = compound: CS(=O)(=O)c1ccc(-c2cnc(N)c(C(=O)Nc3ccccc3)n2)cc1
Outline: (§1)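 K562 cells at 2×10^6 cells/mL were treated for 30 min with 10 μM compound, and aliquots were heated for 3 min over 48°C-58°C before pooling. Extraction used PBS with 0.5% NP-40 at 4°C, and soluble protein was the supernatant after 21,000xg for 90 min, measured by TMTpro 16plex LC-MS/MS with channel sums equalised. Thermal stability values, relative to control samples and from duplicates, are log2 fold changes.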

[2] = compound: C[C@@H](Oc1cc(-c2cnn(C3CCNCC3)c2)cnc1N)c1c(Cl)ccc(F)c1Cl [crizotinib]
Outline: as §1

[3] = compound: C[C@@H]1COCCN1C2=NC(=NC(=C2)C3(CC3)S(=O)(=O)C)C4=C5C=CNC5=CC=C4
Outline: as §1

[4] = compound: C[C@H](C1=CC=C(C=C1)C(=O)NC2=C3C=CNC3=NC=C2)N
Outline: as §1

[5] = compound: C[C@H](Nc1ncnc2nc[nH]c12)c1cc2cccc(Cl)c2c(=O)n1-c1ccccc1 [duvelisib]
Outline: as §1

[6] = compound: Cc1cc(Nc2cc(CN3CCOCC3)c3nc(C)c(Cc4ccc(Cl)cc4F)n3n2)n[nH]1 [gandotinib]
Outline: as §1

[7] = compound: Cc1cc(Nc2cc(N3CCN(C)CC3)nc(Sc3ccc(NC(=O)C4CC4)cc3)n2)n[nH]1 [tozasertib]
Outline: as §1

[8] = compound: Cc1cc(SCc2sc(-c3ccc(C(F)(F)F)cc3)nc2C)ccc1OCC(=O)O
Outline: as §1

[9] = compound: Cc1ccc(-n2nc(C(C)(C)C)cc2NC(=O)Nc2ccc(OCCN3CCOCC3)c3ccccc23)cc1 [doramapimod]
Outline: as §1

[10] = compound: Cc1ccc(C(=O)N(CCCN)[C@@H](c2nc3cc(Cl)ccc3c(=O)n2Cc2ccccc2)C(C)C)cc1 [ispinesib]
Outline: as §1

[11] = compound: Cc1ccc(NC(=O)c2ccc(CN3CC[C@H](N(C)C)C3)c(C(F)(F)F)c2)cc1Nc1nccc(-c2cncnc2)n1 [bafetinib]
Outline: as §1

[12] = compound: Cc1cccc(CC(=O)N2CCc3c2ccc(-c2cn(C)c4ncnc(N)c24)c3F)n1
Outline: as §1

[13] = compound: Cc1cn(-c2cc(NC(=O)c3ccc(C)c(Nc4nccc(-c5cccnc5)n4)c3)cc(C(F)(F)F)c2)cn1 [nilotinib]
Outline: as §1

[14] = compound: Cc1nc(Nc2n[nH]c3c2CN(C(=O)N[C@H](CN(C)C)c2ccccc2)C3(C)C)c2sccc2n1
Outline: as §1

[15] = compound: Cc1nc(Nc2ncc(C(=O)Nc3c(C)cccc3Cl)s2)cc(N2CCN(CCO)CC2)n1 [dasatinib]
Outline: as §1

[16] = compound: Cc1ncc(-c2ccnc(Nc3ccc(S(C)(=O)=O)cc3)n2)n1C(C)C
Outline: as §1

[17] = compound: Cn1cc(-c2ccc3c(c2)CCN3C(=O)Cc2cccc(C(F)(F)F)c2)c2c(N)ncnc21
Outline: as §1

[18] = compound: Cn1cc(-c2ccc3nnc(C(F)(F)c4ccc5ncccc5c4)n3n2)cn1
Outline: as §1

[19] = compound: Cn1cncc1[C@@](N)(c1ccc(Cl)cc1)c1ccc2c(c1)c(-c1cccc(Cl)c1)cc(=O)n2C [tipifarnib]
Outline: as §1

[20] = compound: FC(F)(F)c1ccc(/C=C/c2nc(COc3ccc(CCCCn4ccnn4)cc3)co2)cc1 [mubritinib]
Outline: as §1

Chain of UniProt P50416 (P50416 whole entry, looked up): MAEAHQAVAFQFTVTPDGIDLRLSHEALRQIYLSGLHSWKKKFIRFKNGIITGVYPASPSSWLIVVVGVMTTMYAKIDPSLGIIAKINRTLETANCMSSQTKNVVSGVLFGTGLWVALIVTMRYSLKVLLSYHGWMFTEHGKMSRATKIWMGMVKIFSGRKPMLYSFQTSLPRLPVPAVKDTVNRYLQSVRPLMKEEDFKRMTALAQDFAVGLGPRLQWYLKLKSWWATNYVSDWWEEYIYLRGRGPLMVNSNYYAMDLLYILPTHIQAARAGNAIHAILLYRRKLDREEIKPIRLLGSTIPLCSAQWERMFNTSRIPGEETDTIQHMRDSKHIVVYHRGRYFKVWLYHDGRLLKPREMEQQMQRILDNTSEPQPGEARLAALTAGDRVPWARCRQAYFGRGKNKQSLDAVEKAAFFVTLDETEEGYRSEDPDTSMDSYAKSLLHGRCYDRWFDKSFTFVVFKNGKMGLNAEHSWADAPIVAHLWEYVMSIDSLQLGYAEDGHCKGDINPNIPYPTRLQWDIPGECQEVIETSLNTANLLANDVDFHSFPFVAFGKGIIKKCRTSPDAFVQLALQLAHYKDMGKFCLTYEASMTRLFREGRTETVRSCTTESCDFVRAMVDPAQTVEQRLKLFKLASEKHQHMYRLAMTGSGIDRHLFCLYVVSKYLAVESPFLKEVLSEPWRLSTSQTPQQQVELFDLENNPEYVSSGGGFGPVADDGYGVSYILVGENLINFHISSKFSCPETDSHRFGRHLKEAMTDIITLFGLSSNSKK
Chain of UniProt Q8IUI8 (Q8IUI8 whole entry, looked up): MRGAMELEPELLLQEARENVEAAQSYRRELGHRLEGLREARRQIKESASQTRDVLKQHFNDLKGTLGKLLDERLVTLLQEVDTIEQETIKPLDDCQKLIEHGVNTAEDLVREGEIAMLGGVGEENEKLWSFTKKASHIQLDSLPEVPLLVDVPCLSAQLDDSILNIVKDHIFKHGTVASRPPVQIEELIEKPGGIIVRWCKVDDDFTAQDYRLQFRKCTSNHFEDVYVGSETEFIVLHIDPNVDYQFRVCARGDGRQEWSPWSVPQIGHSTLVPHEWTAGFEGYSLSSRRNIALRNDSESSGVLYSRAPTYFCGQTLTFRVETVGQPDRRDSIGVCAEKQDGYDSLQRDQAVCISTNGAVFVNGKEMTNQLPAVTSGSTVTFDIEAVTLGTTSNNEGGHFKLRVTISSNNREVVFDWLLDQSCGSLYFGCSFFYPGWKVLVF
Chain of UniProt P08174 (P08174 whole entry, looked up): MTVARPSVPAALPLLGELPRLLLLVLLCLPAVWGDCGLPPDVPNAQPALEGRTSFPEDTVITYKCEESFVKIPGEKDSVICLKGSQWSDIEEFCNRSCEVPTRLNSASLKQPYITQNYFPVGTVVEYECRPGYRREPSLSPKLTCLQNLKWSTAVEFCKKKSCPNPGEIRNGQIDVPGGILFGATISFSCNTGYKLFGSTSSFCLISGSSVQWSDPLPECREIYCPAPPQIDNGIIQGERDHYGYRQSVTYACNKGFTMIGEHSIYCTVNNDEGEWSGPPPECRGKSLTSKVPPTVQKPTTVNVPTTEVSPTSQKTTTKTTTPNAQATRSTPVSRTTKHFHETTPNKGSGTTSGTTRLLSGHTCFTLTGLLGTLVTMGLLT
Chain of UniProt Q9NZN8 (Q9NZN8 whole entry, looked up): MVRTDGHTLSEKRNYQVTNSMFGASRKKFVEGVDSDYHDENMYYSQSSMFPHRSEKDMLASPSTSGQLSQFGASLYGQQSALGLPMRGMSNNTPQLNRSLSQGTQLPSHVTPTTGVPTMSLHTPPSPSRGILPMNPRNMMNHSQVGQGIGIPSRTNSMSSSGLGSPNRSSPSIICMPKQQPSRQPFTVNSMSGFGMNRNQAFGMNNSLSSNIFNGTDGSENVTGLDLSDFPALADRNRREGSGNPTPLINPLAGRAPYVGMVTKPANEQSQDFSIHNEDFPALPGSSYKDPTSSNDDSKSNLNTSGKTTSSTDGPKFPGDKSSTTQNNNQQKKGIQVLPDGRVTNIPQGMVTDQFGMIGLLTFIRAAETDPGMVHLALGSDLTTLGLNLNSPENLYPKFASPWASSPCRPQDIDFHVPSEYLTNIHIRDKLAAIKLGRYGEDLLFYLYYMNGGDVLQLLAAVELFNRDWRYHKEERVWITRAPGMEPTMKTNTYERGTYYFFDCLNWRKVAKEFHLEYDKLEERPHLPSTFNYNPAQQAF
Chain of UniProt Q99439 (Q99439 whole entry, looked up): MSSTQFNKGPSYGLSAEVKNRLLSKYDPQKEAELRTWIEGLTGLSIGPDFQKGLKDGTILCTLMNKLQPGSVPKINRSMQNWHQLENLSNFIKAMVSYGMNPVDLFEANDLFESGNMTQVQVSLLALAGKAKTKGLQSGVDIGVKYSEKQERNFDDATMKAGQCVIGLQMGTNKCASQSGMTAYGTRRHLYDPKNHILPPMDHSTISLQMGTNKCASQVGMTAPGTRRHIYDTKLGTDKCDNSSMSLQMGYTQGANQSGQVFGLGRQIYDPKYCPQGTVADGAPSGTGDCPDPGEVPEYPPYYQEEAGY
Chain of UniProt P83916 (P83916 whole entry, looked up): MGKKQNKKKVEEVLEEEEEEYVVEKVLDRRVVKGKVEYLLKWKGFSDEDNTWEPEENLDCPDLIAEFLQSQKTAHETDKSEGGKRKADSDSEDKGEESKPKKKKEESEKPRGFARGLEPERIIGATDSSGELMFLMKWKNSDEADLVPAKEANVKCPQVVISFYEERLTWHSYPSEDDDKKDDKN
Chain of UniProt P42574 (P42574 whole entry, looked up): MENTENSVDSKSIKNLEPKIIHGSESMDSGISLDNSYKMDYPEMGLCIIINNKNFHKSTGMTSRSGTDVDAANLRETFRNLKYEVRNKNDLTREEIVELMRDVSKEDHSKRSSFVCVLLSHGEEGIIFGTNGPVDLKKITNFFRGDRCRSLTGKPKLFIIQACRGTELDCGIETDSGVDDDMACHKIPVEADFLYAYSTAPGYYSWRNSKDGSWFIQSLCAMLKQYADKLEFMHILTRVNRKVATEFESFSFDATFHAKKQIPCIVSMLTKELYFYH
Chain of UniProt O75909 (O75909 whole entry, looked up): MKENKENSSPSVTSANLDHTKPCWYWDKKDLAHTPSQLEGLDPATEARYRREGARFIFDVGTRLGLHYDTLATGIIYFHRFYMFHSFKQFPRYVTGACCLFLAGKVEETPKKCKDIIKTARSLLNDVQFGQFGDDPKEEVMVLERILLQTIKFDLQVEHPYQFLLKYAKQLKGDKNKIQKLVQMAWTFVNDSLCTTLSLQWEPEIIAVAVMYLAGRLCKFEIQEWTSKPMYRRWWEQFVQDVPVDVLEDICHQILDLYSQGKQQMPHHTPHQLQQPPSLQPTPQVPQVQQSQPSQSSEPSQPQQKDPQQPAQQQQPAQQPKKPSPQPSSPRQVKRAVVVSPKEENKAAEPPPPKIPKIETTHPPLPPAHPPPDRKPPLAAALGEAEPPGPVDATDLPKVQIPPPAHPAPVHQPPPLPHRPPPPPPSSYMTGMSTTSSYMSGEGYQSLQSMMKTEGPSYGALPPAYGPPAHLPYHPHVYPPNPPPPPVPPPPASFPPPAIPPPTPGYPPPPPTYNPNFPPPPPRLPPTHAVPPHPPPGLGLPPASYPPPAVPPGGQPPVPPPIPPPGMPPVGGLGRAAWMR
Chain of UniProt O76031 (O76031 whole entry, looked up): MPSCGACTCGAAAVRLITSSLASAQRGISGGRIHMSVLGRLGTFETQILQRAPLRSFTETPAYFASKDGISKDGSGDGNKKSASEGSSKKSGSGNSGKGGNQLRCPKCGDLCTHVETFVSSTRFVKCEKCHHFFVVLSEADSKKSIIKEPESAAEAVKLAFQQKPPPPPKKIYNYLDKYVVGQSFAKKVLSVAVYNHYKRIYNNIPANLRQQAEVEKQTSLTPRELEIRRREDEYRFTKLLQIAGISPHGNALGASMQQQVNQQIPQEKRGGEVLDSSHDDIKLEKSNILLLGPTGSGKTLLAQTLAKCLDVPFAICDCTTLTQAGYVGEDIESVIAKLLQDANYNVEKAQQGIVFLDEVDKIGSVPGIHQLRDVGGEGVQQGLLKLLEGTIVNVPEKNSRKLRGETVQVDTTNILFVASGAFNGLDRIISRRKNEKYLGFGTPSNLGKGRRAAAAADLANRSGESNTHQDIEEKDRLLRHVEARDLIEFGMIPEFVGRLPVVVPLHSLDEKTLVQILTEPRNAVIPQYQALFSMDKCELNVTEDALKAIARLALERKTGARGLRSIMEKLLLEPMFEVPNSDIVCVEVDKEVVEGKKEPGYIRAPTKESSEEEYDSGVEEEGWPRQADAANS
Chain of UniProt Q8N4Q1 (Q8N4Q1 whole entry, looked up): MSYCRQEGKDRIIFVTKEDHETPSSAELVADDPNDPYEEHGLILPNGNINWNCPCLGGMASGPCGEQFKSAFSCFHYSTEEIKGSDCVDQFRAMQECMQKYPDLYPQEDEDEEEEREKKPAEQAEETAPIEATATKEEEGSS
Chain of UniProt P00915 (P00915 whole entry, looked up): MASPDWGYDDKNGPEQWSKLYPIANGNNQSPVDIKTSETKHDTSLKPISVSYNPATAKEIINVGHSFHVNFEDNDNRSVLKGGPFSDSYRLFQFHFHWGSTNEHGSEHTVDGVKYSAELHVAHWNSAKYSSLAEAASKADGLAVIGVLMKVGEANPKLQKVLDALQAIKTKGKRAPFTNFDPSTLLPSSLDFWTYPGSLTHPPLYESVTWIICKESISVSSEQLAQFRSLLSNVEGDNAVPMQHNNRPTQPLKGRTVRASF
Chain of UniProt P45973 (P45973 whole entry, looked up): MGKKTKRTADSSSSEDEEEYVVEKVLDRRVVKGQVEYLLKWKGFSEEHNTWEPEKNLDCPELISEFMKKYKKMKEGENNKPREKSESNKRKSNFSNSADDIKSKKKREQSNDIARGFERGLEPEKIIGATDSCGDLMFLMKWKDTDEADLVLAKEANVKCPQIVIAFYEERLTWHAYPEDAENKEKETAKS

| Target | log2 fold change [1] | log2 fold change [2] | log2 fold change [3] | log2 fold change [4] | log2 fold change [5] | log2 fold change [6] | log2 fold change [7] | log2 fold change [8] | log2 fold change [9] | log2 fold change [10] | log2 fold change [11] | log2 fold change [12] | log2 fold change [13] | log2 fold change [14] | log2 fold change [15] | log2 fold change [16] | log2 fold change [17] | log2 fold change [18] | log2 fold change [19] | log2 fold change [20] |
| --- | --- | --- | --- | --- | --- | --- | --- | --- | --- | --- | --- | --- | --- | --- | --- | --- | --- | --- | --- | --- |
| CPT1A (UniProt P50416) | 0.043 | 0.546 (active) | 0.02 | 0.047 | 0.022 | 0.211 | 0.161 | 0.079 | 0.012 | 0.322 | 0.171 | 0.006 | 0.058 | 0.021 | -0.042 | -0.107 | -0.024 | -0.036 | 0.187 | -0.05 |
| CHCHD4 isoform 2 (UniProt Q8N4Q1) | -0.041 | 0.017 | 0.156 | -0.272 | -0.217 | -0.079 | 0.182 | 0.022 | 0.069 | -0.074 | 0 | 0.764 (active) | -0.054 | -0.015 | -0.121 | -0.039 | -0.185 | -0.059 | -0.208 | 0 |
| CA1 (UniProt P00915) | 0.005 | 0 | 0.046 | -0.094 | -0.001 | -0.036 | 0.018 | 0.019 | -0.012 | 0.116 | -0.017 | -0.055 | -0.004 | -0.014 | -0.007 | 0.011 | 0.029 | -0.008 | -0.011 | 0.067 |
| CRLF3 (UniProt Q8IUI8) | 0.053 | -0.015 | 0.048 | 0.017 | 0.076 | 0.016 | 0.021 | 0.019 | 0.138 | -0.059 | -0.032 | -0.045 | -0.043 | -0.117 | -0.145 | 0.011 | 0.025 | 0.024 | -0.018 | 0.032 |
| CCNT1 (UniProt O60563) | -0.124 | -0.088 | -0.098 | 0.13 | -0.076 | -0.1 | -0.075 | 0.076 | 0.181 | -0.277 | 0.062 | 0.036 | 0.027 | -0.272 | -0.016 | -0.301 | -0.051 | -0.122 | 0.142 | -0.093 |
| CLPX (UniProt O76031) | 0.061 | 0.291 (active) | 0.027 | 0.004 | 0.004 | 0.003 | -0.012 | -0.05 | -0.002 | 0.018 | 0.008 | -0.074 | -0.006 | 0.042 | 0.006 | -0.019 | -0.012 | 0.032 | 0.052 | -0.048 |
| CCNK isoform 4 (UniProt O75909) | -0.014 | -0.023 | 0.073 | -0.042 | -0.06 | 0.324 (active) | 0.157 | 0.016 | 0.157 | 0.03 | 0.106 | -0.021 | 0.045 | 0.046 | -0.013 | -0.025 | -0.118 | -0.069 | 0.096 | 0.006 |
| CCAR1 (UniProt Q8IX12) | 0.004 | -0.238 | 0.034 | -0.016 | 0.012 | -0.263 (active) | -0.063 | 0.067 | -0.03 | -0.102 | 0.036 | 0.036 | -0.055 | -0.033 | -0.112 | -0.095 | 0.079 | 0.019 | -0.091 | 0.122 |
| CERT isoform 3 (UniProt Q9Y5P4) | 0.015 | 0.102 | 0.079 | -0.327 (active) | 0.067 | 0.209 | 0.068 | -0.047 | 0.192 | 0.109 | 0.032 | -0.08 | 0.193 | -0.397 (active) | 0.019 | -0.11 | 0.109 | 0.021 | 0.111 | 0.117 |
| C4A (UniProt P0C0L4) | -0.096 | 0.065 | 0.088 | 0.056 | 0.026 | -0.375 | -0.056 | 0.008 | -0.153 | -0.155 | -0.316 | -0.018 | 0.027 | 0.136 | -0.044 | 0.217 | 0.163 | 0.052 | -0.087 | -0.193 |
| CBX1 (UniProt P83916) | -0.03 | 0.001 | 0.043 | -0.08 | -0.006 | 0.004 | 0.06 | -0.056 | 0.105 | 0.04 | -0.037 | -0.025 | 0.141 | -0.089 | 0.084 | -0.003 | -0.034 | 0.011 | -0.039 | 0.066 |
| CD55 isoform 7 (UniProt P08174) | -0.023 | 0.081 | -0.096 | -0.14 | -0.021 | 0.052 | 0.067 | -0.031 | 0.02 | 0.132 | 0.168 | -0.06 | 0.086 | 0.027 | 0.096 | -0.026 | -0.051 | -0.012 | -0.027 | -0.075 |
| CNOT2 (UniProt Q9NZN8) | 0.028 | -0.019 | 0.038 | 0.046 | -0.021 | -0.045 | -0.006 | 0.077 | -0.012 | -0.02 | -0.002 | 0 | 0.048 | -0.063 | -0.035 | 0.01 | -0.055 | 0.022 | -0.063 | 0.054 |
| CASP3 (UniProt P42574) | 0.017 | 0.036 | -0.059 | -0.057 | -0.025 | -0.019 | -0.036 | -0.05 | -0.022 | -0.004 | -0.031 | -0.042 | 0.013 | -0.012 | 0.002 | -0.007 | 0.008 | -0.022 | -0.055 | 0.007 |
| CNN2 (UniProt Q99439) | -0.003 | -0.058 | 0.058 | -0.005 | -0.017 | -0.088 | 0.092 | 0.012 | 0.007 | -0.059 | -0.001 | 0.052 | -0.075 | -0.074 | -0.14 | 0.006 | 0.011 | 0.044 | -0.16 | 0.051 |
| CBX5 (UniProt P45973) | 0.012 | 0.128 | -0.037 | -0.058 | 0.029 | -0.015 | -0.01 | 0.059 | -0.045 | 0.092 | -0.019 | 0.01 | 0.002 | -0.138 | -0.069 | -0.064 | -0.01 | -0.02 | -0.048 | 0.062 |
